Measurements from the supplement of paper PMC10849652.
The full data set covers some 8,800 targets. This sample favours those with a hit. About 0.5% of all pairs of compound and target were hits.

How the values were obtained:
Test in all cases: log2 fold change, soluble protein after heating vs DMSO (PISA); higher = thermal stabilisation; K562 lysate, 10 uM; active = over 0.2 and 3.5 SD of the protein, either way, in both replicates (recomputed)
vemurafenib = compound: CCCS(=O)(=O)Nc1ccc(F)c(C(=O)c2c[nH]c3ncc(-c4ccc(Cl)cc4)cc23)c1F [vemurafenib]
Procedure, shortened: (§1)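 K562 pellets were dounce-homogenised in PBS pH 7.4 containing 1 mM MgCl2, and the crude extract, at 1 mg/mL protein, was exposed to 10 μM compound for 30 min. Aliquots were heated for 3 min across 48°C-58°C, pooled, brought to 0.5% NP-40 at 4°C and spun at 21,000xg for 90 min, with the supernatant taken as soluble protein. TMTpro 16plex LC-MS/MS with equalised channel sums quantified that protein. Values are log-two fold changes in thermal stability relative to solvent controls, taken from duplicates.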

[1] = compound: CCCS(=O)(=O)Nc1ccc(F)c(C(=O)c2c[nH]c3ncc(Cl)cc23)c1F
Procedure, shortened: as §1

barasertib = compound: CCN(CCCOc1ccc2c(Nc3cc(CC(=O)Nc4cccc(F)c4)[nH]n3)ncnc2c1)CCOP(=O)(O)O [barasertib]
Procedure, shortened: as §1

[2] = compound: CC[C@@H]1C(=O)N(C)c2cnc(Nc3ccc(C(=O)NC4CCN(C)CC4)cc3OC)nc2N1C1CCCC1
Procedure, shortened: as §1

volasertib = compound: CC[C@@H]1C(=O)N(C)c2cnc(Nc3ccc(C(=O)N[C@H]4CC[C@H](N5CCN(CC6CC6)CC5)CC4)cc3OC)nc2N1C(C)C [volasertib]
Procedure, shortened: as §1

[3] = compound: CCn1c(C(=O)N(C2CC2)C2CC2)cc2c3c(ncn3C)c(Nc3cc(C)n(C)n3)nc21
Procedure, shortened: as §1

[4] = compound: CCn1cc(-c2ccnc3[nH]c(-c4cccc(CN(C)C)c4)cc23)c(-c2ccc(NC(=O)N(C)C)cc2)n1
Procedure, shortened: as §1

[5] = compound: CN1CCC(CNc2ccc3ncc(-c4cccc(OC(F)(F)F)c4)n3n2)CC1
Procedure, shortened: as §1

saracatinib = compound: CN1CCN(CCOc2cc(OC3CCOCC3)c3c(Nc4c(Cl)ccc5c4OCO5)ncnc3c2)CC1 [saracatinib]
Procedure, shortened: as §1

sotrastaurin = compound: CN1CCN(c2nc(C3=C(c4c[nH]c5ccccc45)C(=O)NC3=O)c3ccccc3n2)CC1 [sotrastaurin]
Procedure, shortened: as §1

alvocidib = compound: CN1CC[C@H](c2c(O)cc(O)c3c(=O)cc(-c4ccccc4Cl)oc23)[C@H](O)C1 [alvocidib]
Procedure, shortened: as §1

Tubastatin A = compound: CN1CCc2c(c3ccccc3n2Cc2ccc(C(=O)NO)cc2)C1 [Tubastatin A]
Procedure, shortened: as §1

[6] = compound: CNC(=O)C1=CC=CC=C1NC2=NC(=NC=C2Cl)NC3=C(C=C(C=C3)N4CCOCC4)OC
Procedure, shortened: as §1

defactinib = compound: CNC(=O)c1ccc(Nc2ncc(C(F)(F)F)c(NCc3nccnc3N(C)S(C)(=O)=O)n2)cc1 [defactinib]
Procedure, shortened: as §1

[7] = compound: CNc1nc(-c2ccc3c(N)n[nH]c3c2)cc(N2C[C@@H](C(=O)NC3CCCCC3)CC[C@H]2C)n1
Procedure, shortened: as §1

encorafenib = compound: COC(=O)N[C@@H](C)CNc1nccc(-c2cn(C(C)C)nc2-c2cc(Cl)cc(NS(C)(=O)=O)c2F)n1 [encorafenib]
Procedure, shortened: as §1

[8] = compound: COC(=O)[C@H](CCSC)NC(=O)C1=C(C=C(C=C1)NC[C@H](CS)N)C2=CC=CC=C2
Procedure, shortened: as §1

alisertib = compound: COc1cc(Nc2ncc3c(n2)-c2ccc(Cl)cc2C(c2c(F)cccc2OC)=NC3)ccc1C(=O)O [alisertib]
Procedure, shortened: as §1

[9] = compound: COc1cc2nc(-c3cc(F)ccc3O)nc(N[C@@H]3CNC[C@H]3C(C)(C)O)c2cc1OC
Procedure, shortened: as §1

gefitinib = compound: COc1cc2ncnc(Nc3ccc(F)c(Cl)c3)c2cc1OCCCN1CCOCC1 [gefitinib]
Procedure, shortened: as §1

Measured: log2 fold change

PAIP2 (UniProt Q9BPZ3)
UniProt Q9BPZ3, sequence (Q9BPZ3 whole entry, looked up): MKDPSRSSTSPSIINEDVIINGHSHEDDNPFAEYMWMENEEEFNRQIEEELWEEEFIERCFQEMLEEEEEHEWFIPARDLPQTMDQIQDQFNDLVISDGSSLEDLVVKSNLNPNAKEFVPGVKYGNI
inactive: vemurafenib 0 | [1] -0.013 | [2] 0.039 | volasertib -0.018 | [3] 0.02 | [4] -0.043 | [5] -0.001 | saracatinib -0.081 | sotrastaurin -0.073 | alvocidib 0.009 | Tubastatin A 0.045 | [6] -0.03 | defactinib -0.056 | [7] 0.037 | encorafenib -0.092 | [8] 0.071 | alisertib -0.038 | [9] -0.049 | gefitinib -0.019
active: barasertib 0.272

MTOR (UniProt P42345)
inactive: vemurafenib 0.026 | [1] 0.015 | barasertib 0.052 | [2] -0.045 | volasertib -0.044 | [3] -0.006 | [4] -0.04 | [5] -0.031 | saracatinib 0.005 | sotrastaurin 0.03 | alvocidib -0.054 | Tubastatin A -0.118 | [6] -0.038 | defactinib 0.01 | [7] -0.025 | encorafenib 0.016 | [8] 0.014 | alisertib 0.006 | [9] 0 | gefitinib -0.039

NUP205 (UniProt Q92621)
UniProt Q92621, sequence (Q92621 whole entry, looked up): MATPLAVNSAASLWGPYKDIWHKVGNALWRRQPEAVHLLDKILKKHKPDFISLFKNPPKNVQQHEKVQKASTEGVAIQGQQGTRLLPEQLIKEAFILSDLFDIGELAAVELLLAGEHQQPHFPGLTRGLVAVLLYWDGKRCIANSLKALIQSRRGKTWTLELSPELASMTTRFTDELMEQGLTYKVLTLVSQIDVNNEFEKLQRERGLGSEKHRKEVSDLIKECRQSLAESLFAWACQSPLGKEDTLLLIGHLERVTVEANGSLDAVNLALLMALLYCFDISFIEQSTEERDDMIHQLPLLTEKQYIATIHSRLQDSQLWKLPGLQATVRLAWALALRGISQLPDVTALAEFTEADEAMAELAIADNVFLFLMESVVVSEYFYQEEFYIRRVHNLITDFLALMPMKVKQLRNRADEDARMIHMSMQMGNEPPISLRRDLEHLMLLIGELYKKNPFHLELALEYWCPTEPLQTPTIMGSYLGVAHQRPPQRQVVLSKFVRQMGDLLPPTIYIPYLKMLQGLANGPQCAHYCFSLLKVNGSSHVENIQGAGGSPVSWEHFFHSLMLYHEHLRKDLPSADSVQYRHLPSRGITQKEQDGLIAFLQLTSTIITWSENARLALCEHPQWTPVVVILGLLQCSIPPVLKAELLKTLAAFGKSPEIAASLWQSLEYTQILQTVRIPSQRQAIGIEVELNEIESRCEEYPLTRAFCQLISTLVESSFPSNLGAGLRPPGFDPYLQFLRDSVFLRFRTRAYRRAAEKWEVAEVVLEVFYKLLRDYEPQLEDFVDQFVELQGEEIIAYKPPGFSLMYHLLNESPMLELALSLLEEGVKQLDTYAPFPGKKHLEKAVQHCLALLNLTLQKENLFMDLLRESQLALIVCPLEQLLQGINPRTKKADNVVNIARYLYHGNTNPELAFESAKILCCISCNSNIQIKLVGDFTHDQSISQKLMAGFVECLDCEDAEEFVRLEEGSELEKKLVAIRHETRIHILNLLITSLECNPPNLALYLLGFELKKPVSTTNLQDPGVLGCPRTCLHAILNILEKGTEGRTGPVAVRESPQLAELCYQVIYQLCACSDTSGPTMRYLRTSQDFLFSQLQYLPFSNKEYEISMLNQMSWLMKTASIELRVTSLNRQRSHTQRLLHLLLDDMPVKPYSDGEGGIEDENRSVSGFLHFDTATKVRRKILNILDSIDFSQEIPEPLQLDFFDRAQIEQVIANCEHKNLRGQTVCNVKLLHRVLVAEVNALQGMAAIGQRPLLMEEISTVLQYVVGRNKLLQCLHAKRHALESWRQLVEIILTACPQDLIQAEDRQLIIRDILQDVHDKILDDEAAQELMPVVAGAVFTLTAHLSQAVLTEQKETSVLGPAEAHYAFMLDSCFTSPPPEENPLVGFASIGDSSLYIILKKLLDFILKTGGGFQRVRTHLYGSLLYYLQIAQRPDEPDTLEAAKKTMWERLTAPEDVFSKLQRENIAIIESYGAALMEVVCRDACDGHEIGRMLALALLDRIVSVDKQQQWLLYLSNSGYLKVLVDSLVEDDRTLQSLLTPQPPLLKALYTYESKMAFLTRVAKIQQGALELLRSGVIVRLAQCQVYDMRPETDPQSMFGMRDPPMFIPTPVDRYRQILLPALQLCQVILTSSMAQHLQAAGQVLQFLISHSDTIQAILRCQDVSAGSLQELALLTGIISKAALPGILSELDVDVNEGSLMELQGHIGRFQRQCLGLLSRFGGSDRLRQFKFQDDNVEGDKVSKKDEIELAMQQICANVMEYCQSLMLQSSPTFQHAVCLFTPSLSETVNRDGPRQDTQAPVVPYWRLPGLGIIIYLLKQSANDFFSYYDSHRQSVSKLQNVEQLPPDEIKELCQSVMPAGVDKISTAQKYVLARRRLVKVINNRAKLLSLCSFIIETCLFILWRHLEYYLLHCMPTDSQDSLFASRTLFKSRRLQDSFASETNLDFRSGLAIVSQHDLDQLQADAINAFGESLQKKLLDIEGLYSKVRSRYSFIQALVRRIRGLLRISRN
inactive: vemurafenib 0.007 | [1] 0.017 | barasertib 0.038 | [2] -0.047 | volasertib -0.074 | [3] 0.027 | [4] -0.075 | [5] -0.064 | saracatinib 0.043 | sotrastaurin 0.022 | alvocidib -0.02 | Tubastatin A -0.078 | [6] 0.012 | defactinib 0.015 | [7] -0.003 | encorafenib 0.016 | [8] -0.081 | alisertib 0.008 | [9] 0 | gefitinib -0.018

NCAPH2 (UniProt Q6IBW4)
inactive: vemurafenib -0.044 | [1] 0.027 | barasertib 0.058 | [2] 0.027 | volasertib -0.002 | [3] -0.014 | [4] -0.032 | [5] 0.02 | saracatinib 0.001 | sotrastaurin 0.03 | alvocidib 0.038 | Tubastatin A -0.193 | [6] 0 | defactinib 0.005 | [7] -0.084 | encorafenib 0.064 | [8] -0.039 | alisertib -0.027 | [9] 0.01 | gefitinib -0.048

PAN2 isoform 2 (UniProt Q504Q3)
UniProt Q504Q3, sequence (Q504Q3 whole entry, looked up): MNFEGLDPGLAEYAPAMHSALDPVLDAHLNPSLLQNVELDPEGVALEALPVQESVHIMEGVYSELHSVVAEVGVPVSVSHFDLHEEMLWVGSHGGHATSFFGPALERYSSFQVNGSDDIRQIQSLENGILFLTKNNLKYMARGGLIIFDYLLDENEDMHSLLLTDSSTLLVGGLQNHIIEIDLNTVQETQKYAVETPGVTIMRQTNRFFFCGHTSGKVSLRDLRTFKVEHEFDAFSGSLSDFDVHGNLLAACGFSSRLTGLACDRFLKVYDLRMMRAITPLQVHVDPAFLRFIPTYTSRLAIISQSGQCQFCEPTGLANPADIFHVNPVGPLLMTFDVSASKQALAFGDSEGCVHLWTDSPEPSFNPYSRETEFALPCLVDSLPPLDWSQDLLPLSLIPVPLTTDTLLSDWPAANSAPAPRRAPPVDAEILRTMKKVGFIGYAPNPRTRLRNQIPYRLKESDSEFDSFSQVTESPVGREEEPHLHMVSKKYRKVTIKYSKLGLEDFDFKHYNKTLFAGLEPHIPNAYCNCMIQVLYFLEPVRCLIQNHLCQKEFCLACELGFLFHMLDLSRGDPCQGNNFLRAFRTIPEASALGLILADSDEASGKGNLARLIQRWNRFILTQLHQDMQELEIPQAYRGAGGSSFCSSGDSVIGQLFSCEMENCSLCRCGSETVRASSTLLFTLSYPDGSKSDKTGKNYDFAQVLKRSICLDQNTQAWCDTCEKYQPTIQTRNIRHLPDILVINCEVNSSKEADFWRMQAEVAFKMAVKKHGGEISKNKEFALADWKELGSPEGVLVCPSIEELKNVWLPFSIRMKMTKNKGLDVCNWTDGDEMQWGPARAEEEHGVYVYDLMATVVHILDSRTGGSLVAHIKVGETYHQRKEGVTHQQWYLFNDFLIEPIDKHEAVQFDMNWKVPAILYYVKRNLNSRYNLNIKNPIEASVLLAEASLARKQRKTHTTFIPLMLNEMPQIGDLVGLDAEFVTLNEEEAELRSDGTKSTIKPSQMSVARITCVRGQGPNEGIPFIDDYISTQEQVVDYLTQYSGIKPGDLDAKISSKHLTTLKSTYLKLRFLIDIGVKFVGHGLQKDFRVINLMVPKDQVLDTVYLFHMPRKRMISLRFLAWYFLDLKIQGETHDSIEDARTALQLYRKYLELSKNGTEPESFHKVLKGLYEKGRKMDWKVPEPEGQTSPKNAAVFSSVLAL
inactive: vemurafenib 0.072 | [1] 0.031 | barasertib 0.03 | [2] 0.041 | volasertib -0.132 | [3] 0.031 | [4] 0.006 | [5] -0.04 | saracatinib -0.021 | sotrastaurin 0.018 | alvocidib -0.023 | Tubastatin A -0.025 | [6] -0.018 | defactinib -0.099 | [7] -0.046 | encorafenib 0.08 | [8] -0.041 | alisertib 0 | [9] -0.043 | gefitinib -0.044

NBEAL2 (UniProt Q6ZNJ1)
inactive: vemurafenib -0.047 | [1] 0.021 | barasertib 0.045 | [2] -0.053 | volasertib -0.128 | [3] 0.01 | [4] 0.013 | [5] -0.037 | saracatinib 0.013 | sotrastaurin 0 | alvocidib 0.031 | Tubastatin A -0.141 | [6] -0.005 | defactinib 0.022 | [7] 0.033 | encorafenib 0.003 | [8] -0.029 | alisertib -0.053 | [9] -0.009 | gefitinib 0.01

MT-CYB (UniProt P00156)
inactive: vemurafenib 0.004 | [1] -0.03 | barasertib -0.054 | [2] 0 | volasertib 0.056 | [3] -0.097 | saracatinib 0.047 | sotrastaurin 0.027 | alvocidib -0.326 | Tubastatin A 0.078 | [6] -0.027 | defactinib 0.091 | [7] 0.129 | encorafenib 0.036 | [8] -0.093 | alisertib -0.131 | [9] 0.062 | gefitinib 0.102
active: [4] -0.993 | [5] 0.521

ORC3 isoform 2 (UniProt Q9UBD5)
inactive: vemurafenib 0.016 | [1] -0.008 | barasertib 0.022 | [2] -0.036 | volasertib -0.059 | [3] -0.006 | [4] -0.063 | [5] -0.018 | saracatinib -0.001 | sotrastaurin 0.027 | alvocidib 0.006 | Tubastatin A -0.155 | [6] 0.007 | defactinib 0.022 | [7] 0.035 | encorafenib 0.02 | [8] 0.15 | alisertib 0.001 | [9] -0.009 | gefitinib -0.019

ORC5 (UniProt O43913)
UniProt O43913, sequence (O43913 whole entry, looked up): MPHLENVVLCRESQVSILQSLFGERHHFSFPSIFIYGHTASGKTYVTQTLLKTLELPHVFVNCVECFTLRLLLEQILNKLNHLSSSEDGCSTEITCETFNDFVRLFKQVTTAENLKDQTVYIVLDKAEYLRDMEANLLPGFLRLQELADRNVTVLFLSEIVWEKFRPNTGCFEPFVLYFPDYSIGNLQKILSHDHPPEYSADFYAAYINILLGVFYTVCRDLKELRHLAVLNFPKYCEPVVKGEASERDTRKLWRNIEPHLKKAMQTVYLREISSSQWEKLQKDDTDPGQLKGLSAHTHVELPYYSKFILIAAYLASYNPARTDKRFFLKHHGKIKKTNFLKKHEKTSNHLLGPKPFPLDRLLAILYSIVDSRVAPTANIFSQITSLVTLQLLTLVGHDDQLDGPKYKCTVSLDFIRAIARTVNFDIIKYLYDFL
inactive: vemurafenib -0.059 | [1] -0.001 | barasertib -0.052 | [2] -0.156 | volasertib -0.023 | [3] 0.013 | [4] -0.038 | [5] 0.01 | saracatinib -0.001 | sotrastaurin 0.024 | alvocidib 0.001 | Tubastatin A -0.163 | [6] 0.001 | defactinib 0.062 | [7] -0.008 | encorafenib 0.049 | [8] 0.165 | alisertib -0.004 | [9] 0.006 | gefitinib -0.011

NFATC1 (UniProt O95644)
UniProt O95644, sequence (O95644 whole entry, looked up): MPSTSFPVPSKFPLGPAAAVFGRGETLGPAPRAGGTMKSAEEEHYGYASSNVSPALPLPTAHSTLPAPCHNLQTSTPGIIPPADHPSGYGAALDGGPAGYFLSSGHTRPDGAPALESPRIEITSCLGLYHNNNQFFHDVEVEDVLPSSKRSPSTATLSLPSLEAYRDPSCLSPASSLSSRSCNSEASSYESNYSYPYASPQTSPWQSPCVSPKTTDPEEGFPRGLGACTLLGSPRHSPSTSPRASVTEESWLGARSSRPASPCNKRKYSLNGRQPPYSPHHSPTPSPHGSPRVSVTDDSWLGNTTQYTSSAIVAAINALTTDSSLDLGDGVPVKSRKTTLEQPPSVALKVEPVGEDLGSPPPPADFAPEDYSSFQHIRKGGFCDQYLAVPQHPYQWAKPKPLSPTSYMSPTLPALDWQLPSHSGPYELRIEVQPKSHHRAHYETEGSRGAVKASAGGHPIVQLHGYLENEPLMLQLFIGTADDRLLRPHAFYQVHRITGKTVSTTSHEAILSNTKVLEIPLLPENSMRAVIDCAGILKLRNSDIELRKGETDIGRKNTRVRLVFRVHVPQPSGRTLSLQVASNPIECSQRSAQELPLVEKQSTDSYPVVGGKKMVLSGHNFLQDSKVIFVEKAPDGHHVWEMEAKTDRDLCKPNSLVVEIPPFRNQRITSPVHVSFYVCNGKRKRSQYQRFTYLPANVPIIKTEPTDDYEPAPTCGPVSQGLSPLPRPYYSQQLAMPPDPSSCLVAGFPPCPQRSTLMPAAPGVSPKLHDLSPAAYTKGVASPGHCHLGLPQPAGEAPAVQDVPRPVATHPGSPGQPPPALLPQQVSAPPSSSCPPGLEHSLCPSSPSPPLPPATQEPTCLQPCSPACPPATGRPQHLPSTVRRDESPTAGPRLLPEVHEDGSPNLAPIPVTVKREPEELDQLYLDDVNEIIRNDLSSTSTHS
inactive: vemurafenib 0.004 | [1] 0.058 | barasertib -0.015 | [2] 0.001 | volasertib 0 | [3] 0.007 | [4] -0.118 | [5] 0.064 | saracatinib 0.042 | sotrastaurin 0 | alvocidib -0.024 | Tubastatin A -0.138 | [6] 0.124 | defactinib -0.012 | [7] -0.031 | encorafenib -0.071 | [8] 0.048 | alisertib -0.025 | [9] 0.001 | gefitinib 0.027

MT-ND1 (UniProt P03886)
UniProt P03886, sequence (P03886 whole entry, looked up): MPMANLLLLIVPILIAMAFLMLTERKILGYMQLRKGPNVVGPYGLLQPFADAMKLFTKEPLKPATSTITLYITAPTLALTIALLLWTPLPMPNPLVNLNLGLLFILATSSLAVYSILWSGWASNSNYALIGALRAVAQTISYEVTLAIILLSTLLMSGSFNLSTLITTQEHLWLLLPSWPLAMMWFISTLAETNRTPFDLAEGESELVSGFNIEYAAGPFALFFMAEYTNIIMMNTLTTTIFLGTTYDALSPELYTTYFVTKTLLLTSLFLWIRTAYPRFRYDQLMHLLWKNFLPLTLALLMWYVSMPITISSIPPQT
inactive: vemurafenib -0.074 | [1] 0.012 | barasertib 0.056 | [2] -0.068 | volasertib -0.04 | [3] -0.096 | [4] -0.355 | [5] 0.066 | saracatinib 0.075 | sotrastaurin 0.038 | alvocidib -0.149 | Tubastatin A -0.037 | [6] 0.043 | defactinib 0.081 | [7] 0.014 | encorafenib 0.046 | [8] -0.051 | alisertib 0.032 | [9] -0.073 | gefitinib 0.087

NIPSNAP3A (UniProt Q9UFN0)
inactive: vemurafenib -0.005 | [1] 0.018 | barasertib -0.04 | [2] 0.043 | volasertib 0.019 | [3] -0.024 | [4] 0.324 | [5] -0.213 | saracatinib -0.002 | sotrastaurin 0.021 | Tubastatin A 0.015 | [6] 0.016 | defactinib -0.021 | [7] 0.025 | encorafenib 0.016 | [8] -0.022 | alisertib -0.023 | [9] 0.005 | gefitinib -0.023
active: alvocidib 0.288

N6AMT1 (UniProt Q9Y5N5)
inactive: vemurafenib 0.201 | [1] -0.016 | barasertib 0.113 | [2] 0.005 | volasertib -0.04 | [3] 0.006 | [4] -0.047 | [5] -0.048 | saracatinib 0.019 | sotrastaurin 0.038 | alvocidib 0.062 | Tubastatin A 0.026 | [6] 0.048 | [7] 0.021 | encorafenib -0.011 | [8] 0.069 | alisertib -0.084 | [9] 0.004 | gefitinib -0.045
active: defactinib 0.361

PANK4 (UniProt Q9NVE7)
active: [8] 0.498
inactive: vemurafenib 0.026 | [1] 0.011 | barasertib 0.054 | [2] -0.051 | volasertib -0.091 | [3] 0.003 | [4] -0.136 | [5] 0.077 | saracatinib 0.001 | sotrastaurin 0.012 | alvocidib -0.009 | Tubastatin A -0.117 | [6] 0.018 | defactinib 0.01 | [7] 0.019 | encorafenib -0.011 | alisertib -0.028 | [9] 0.013 | gefitinib -0.017

NIT2 (UniProt Q9NQR4)
inactive: vemurafenib -0.003 | [1] 0.005 | barasertib -0.008 | [2] 0.005 | volasertib -0.004 | [3] -0.004 | [4] 0.02 | [5] -0.013 | saracatinib -0.008 | sotrastaurin -0.012 | alvocidib 0.046 | Tubastatin A 0.047 | [6] -0.003 | defactinib -0.05 | [7] 0.013 | encorafenib -0.032 | [8] 0.082 | alisertib 0.012 | [9] 0.019 | gefitinib -0.017

MTA1 (UniProt Q13330)
inactive: vemurafenib -0.022 | [1] 0.011 | barasertib 0.008 | [2] -0.005 | volasertib -0.007 | [3] -0.003 | [4] 0.013 | [5] -0.061 | saracatinib 0.018 | sotrastaurin 0.036 | alvocidib 0.007 | Tubastatin A -0.045 | [6] 0.013 | defactinib 0.008 | [7] -0.01 | encorafenib -0.005 | [8] 0.098 | alisertib -0.026 | [9] 0.023 | gefitinib -0.023
